Out of some 5,500 compounds screened, about 2,000 (36%) were called active. About 18% were inconclusive and are not listed. No stated cut-off is given here; in the data, active means normalized growth mostly below about 0.91 (no sharp cut-off); inconclusive means no clear call, values can overlap the other calls; inactive means mostly above about 0.92. This is one part of the list.
Assay: chemical genetic growth profiling, strain panel (AID 1159580);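 further: tested at 20 µM; growth read once vehicle control cultures reached saturation at 30 °C; 1 = growth at the plate median or of vehicle wells; lower values mean less growth of the strain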
Details: growth OD
[1] = S. cerevisiae deletion strains, locus YAL040C, strain CLN3, hits give low values
[2] = S. cerevisiae deletion strains, locus YCL061C, strain MRC1 (second series), hits give low values
[3] = S. cerevisiae deletion strains, locus YDR150W, strain NUM1, hits give low values
[4] = S. cerevisiae deletion strains, locus YDR363W, strain ESC2, hits give low values
[5] = S. cerevisiae deletion strains, locus YER002W, strain NOP16, hits give low values
[6] = S. cerevisiae deletion strains, locus YJR075W, strain HOC1, hits give low values
[7] = S. cerevisiae deletion strains, locus YMR263W, strain SAP30, hits give low values
[8] = S. cerevisiae deletion strains, locus YNL128W, strain TEP1, hits give low values
[9] = S. cerevisiae deletion strains, locus YNL153C, strain GIM3, hits give low values
[10] = S. cerevisiae deletion strains, locus YNL175C, strain NOP13, hits give low values
[11] = S. cerevisiae deletion strains, locus YNL197C, strain WHI3, hits give low values
[12] = S. cerevisiae deletion strains, locus YNL224C, strain SQS1, hits give low values
[13] = S. cerevisiae deletion strains, locus YNL322C, strain KRE1, hits give low values
[14] = S. cerevisiae deletion strains, locus YOR083W, strain WHI5 (second series), hits give low values
[15] = S. cerevisiae deletion strains, locus YPL055C, strain LGE1, hits give low values
[16] = S. cerevisiae deletion strains, locus YPL241C, strain CIN2, hits give low values

Measured: normalized growth

O=C(O)CCCCCC[C@H]1C(=O)NC(=O)N1CC[C@@H](O)C1CCCCC1
inactive: [1] 0.969 | [2] 0.985 | [3] 0.996 | [4] 0.985 | [5] 0.936 | S. cerevisiae deletion strains, locus YGR229C, strain SMI1, hits give low values 0.999 | [6] 0.996 | [7] 0.993 | S. cerevisiae deletion strains, locus YMR307W, strain GAS1, hits give low values 1 | [8] 0.942 | [9] 0.971 | [10] 0.987 | [11] 0.962 | [12] 0.982 | [13] 0.99 | [14] 0.985

COc1ccccc1C1OC(=O)CC1C(=O)O (stereo not drawn)
inactive: S. cerevisiae deletion strains, locus YBR229C, strain ROT2, hits give low values 1.02 | S. cerevisiae deletion strains, locus YCL061C, strain MRC1, hits give low values 0.989 | S. cerevisiae deletion strains, locus YDL101C, strain DUN1, hits give low values 1 | S. cerevisiae deletion strains, locus YDL134C, strain PPH21, hits give low values 1.03 | [3] 0.947 | S. cerevisiae deletion strains, locus YEL061C, strain CIN8, hits give low values 1 | S. cerevisiae deletion strains, locus YGR078C, strain PAC10, hits give low values 0.987 | S. cerevisiae deletion strains, locus YHR030C, strain SLT2, hits give low values 0.963 | S. cerevisiae deletion strains, locus YHR087W, strain rtc3, hits give low values 1.03 | S. cerevisiae deletion strains, locus YJL187C, strain SWE1, hits give low values 1.01 | S. cerevisiae deletion strains, locus YJR043C, strain POL32, hits give low values 0.98 | [6] 0.986 | S. cerevisiae deletion strains, locus YLR039C, strain RIC1, hits give low values 1.02 | S. cerevisiae deletion strains, locus YLR058C, strain SHM2 (second series), hits give low values 1.01 | S. cerevisiae deletion strains, locus YLR085C, strain ARP6, hits give low values 1.02 | S. cerevisiae deletion strains, locus YLR262C, strain YPT6, hits give low values 1.02 | S. cerevisiae deletion strains, locus YML094W, strain GIM5, hits give low values 1.02 | S. cerevisiae deletion strains, locus YMR219W, strain ESC1, hits give low values 1.01 | [7] 0.968 | [8] 1.02 | [9] 1 | S. cerevisiae deletion strains, locus YNL298W, strain CLA4 (second series), hits give low values 0.998 | [13] 0.999 | S. cerevisiae deletion strains, locus YNR030W, strain Alg12, hits give low values 1.01 | S. cerevisiae deletion strains, locus YOL006C, strain TOP1, hits give low values 1.07 | [15] 0.955 | [16] 0.989 | S. cerevisiae deletion strains, locus YPR135W, strain CTF4, hits give low values 1.02 | S. cerevisiae strains, strain wild type, hits give low values 1.02

N=C(N)c1ccc(OCCCCCOc2ccc(C(=N)N)cc2)cc1 (tested in a mixture with another compound)
inactive: S. cerevisiae deletion strains, locus YAL013W, strain DEP1, hits give low values 0.943 | [1] 0.944 | [2] 0.981 | [3] 0.963 | [4] 0.961 | [5] 0.95 | [7] 0.983 | [10] 0.962 | [11] 0.943 | [12] 0.946 | [14] 0.944 | [15] 0.912 | [16] 0.95

Source: PubChem BioAssay AID1159580 (chemical genetic matrix, 2015)
